# The list is not random: actives were taken first. Their share in the collection is about 12%.
# FMDV antiviral: foot and mouth disease virus antiviral activity | hit rate 1.2% among 410,000 | Potency, µM (titrated, usually from 57.9 µM), without a hit: at the highest dose activity change, negative = inhibition, most hits filed as inhibitors | FMDV antiviral cell-based qHTS; calls by dose curve; tested in HEK293T cells; further: read-out not given here; potency means the concentration at half of the fitted maximal effect; on the % scale 0 is the no-effect control and ±100 the full control effect; nearly all actives have a fitted effect of over 45% in size
# Cycloheximide cs: counter-screen for Shiga toxin inhibitors: cycloheximide protein synthesis inhibition | hit rate 12% among 300,000 | max response, % | cell reporter, cycloheximide protein synthesis inhibition counterscreen; in the data active means max response mostly above about 13%, no sharp cut-off; inactive means mostly below about 14%; further: read at 38.3 µM for the half of the compounds with a filed dose; 0% is about no effect
# Shiga inhibitor: Shiga toxin inhibition; AID 2315; inhibition, % at 38.7 µM; Vero cells, Shiga toxin protein synthesis inhibition reporter; hit rate 9.2% among 290,000; in the data active means inhibition mostly above about 28%, no sharp cut-off; inactive means mostly below about 43%; further: 0% is about no effect
# Sm TGR block: blocks Schistosoma mansoni thioredoxin glutathione reductase; Q962Y6; hit rate 3% among 360,000; Potency, µM (highest dose often 114 µM), for the others: at the top dose activity change, negative = inhibition, hits mostly inhibitors; AID 485364; purified TGR, DTNB reduction, TNB absorbance 405 nm; active means well fitted inhibition curve with a large enough effect; inconclusive means small, poorly fitted or top-dose-only effect; inactive means no such curve, though single readings can be large or run the other way; further: potency means the concentration at half of the fitted maximal effect; on the % scale 0 is the no-effect control and ±100 the full control effect; nearly all actives have a fitted effect of over 60% in size
#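 First, TGR (20 nM dispensed) and NADPH were mixed with compound. Second, a 15 min room-temperature incubation followed. Third, further NADPH and then DTNB were added to start the reaction. Finally, TNB absorbance was monitored kinetically.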
# Starred values were filed as active, the others as inactive; ? = inconclusive; nt = no result given.
SMILES,FMDV antiviral,Cycloheximide cs,Shiga inhibitor,Sm TGR block
Cc1cc(-c2ccnc(-n3ncc(C(=O)NCC4COCCO4)c3C3CC3)n2)c(C)s1 (centres undefined),47%,nt,nt,nt
Cc1cccc(N2CCN(CCCNC(=O)c3sc4ncccc4c3-n3cccc3)CC2C)c1 (centres undefined),?,nt,nt,1%
CC(=O)Nc1ccc(Nc2nc3ccc(Cl)cc3n3cnnc23)cc1,-13%,nt,nt,6%
O=C(CSc1ccc(Cl)cc1)N1N=CCC1c1ccccc1 (centres undefined),-11%,15,73*,4%
COc1ccc(C(O)c2ncc(C(F)(F)F)cc2Cl)cc1 (centres undefined),-10%,6,-4,1%
S=C(NCCc1ccccc1)Nc1nccs1,41%,nt,nt,2.2µM*
CCOC(=O)C1CCCN(C(=O)CNC(=O)c2nn(-c3ccc(OC)c(Cl)c3)c(=O)c3ccccc23)C1 (centres undefined),-9%,15,16,9%
O=C(NC1CCCC1)c1ccc(CSCc2ccccc2F)o1,35%,31*,31,-12%
COc1ccc(NC(=O)c2onc(C)c2Cl)cc1,45%,40*,89*,-4%
Cc1cc(O)cc2c(=O)c3ccccc3sc12,6%,42*,131*,-9%
Cc1cc(NC(=O)c2cc(-c3ccc(Br)cc3)on2)nn1Cc1ccc(Cl)cc1,?,nt,nt,0%
COc1ccc(C(=O)NNC(=O)c2cc3ccccc3cc2O)cc1,1%,nt,nt,nt
COc1ccc(CCNC(=O)c2c[nH]c3ccc(F)cc3c2=O)cc1OC,-17%,-4,nt,-8%
Cc1ccc2nc(NC(=O)CCNS(=O)(=O)c3ccc(Br)s3)sc2c1,0%,26*,67,9%
COCCN1C(=O)c2oc3ccc(C)cc3c(=O)c2C12C(=O)N(C)c1ccccc12 (centres undefined),6%,nt,nt,-1%
N/C(=N\OC(=O)c1ccccc1F)c1cccc([N+](=O)[O-])c1,69%,39*,56*,2%
N#Cc1ccc(NC(=O)c2cccs2)nc1,22%,24*,74*,-2%
O=C1N/C(=C/c2ccc(Br)s2)C(=O)N1c1ccccc1,9%,16*,65*,nt
O=C(Nc1cnccn1)Nc1ccccc1F,29%,13,20,0%
CN(C)S(=O)(=O)c1ccc(C(=O)NCCS(=O)(=O)N2CCN(c3ccccc3)CC2)cc1,2%,nt,nt,-1%
CC1(C)CC(=O)c2c(O)cc(OCC(=O)Nc3ccc(CCO)cc3)cc2O1,0%,16*,16,-24%
O=C1CC(c2ccc3c(c2)OCCO3)Oc2ccccc21 (centres undefined),52%,52*,80*,-14%
Cc1cccc(N2CCN(C(=O)C3CCN(S(=O)(=O)Cc4ccccc4)CC3)CC2)c1C,?,nt,nt,0%
CCCn1c(=O)c2c(C(=O)OCC)cc(-c3ccco3)nc2n(CCC)c1=O,-3%,-2,-7,-17%
O=C(CSc1nc2c([nH]c3ccccc32)c(=O)n1-c1ccccc1F)Nc1cccc(C(F)(F)F)c1,?,nt,nt,-5%
CCCS(=O)(=O)c1nc(S(=O)(=O)c2ccc(C)cc2)c(N2CCC(C(N)=O)CC2)s1,20%,2,-8,45µM*
Cc1ccc(S(=O)(=O)NCC(c2ccc(N(C)C)cc2)N2CCc3ccccc32)cc1C (centres undefined),30%,nt,nt,-3%
COc1cc(/C=N/NC(=O)c2ccc3c(c2)OCCO3)cc(Br)c1O,26%,32*,41*,-17%
CCCCCn1c(=O)[nH]c2cc(C(=O)N3CCN(c4cc(Cl)ccc4C)CC3)ccc2c1=O,-19%,nt,nt,-2%
